# Assay outcomes deposited in PubChem BioAssay by National Center for Advancing Translational Sciences (NCATS).
# HepG2 viability – counter-screen for TGF-b inhibitors: cytotoxicity in HepG2 cells; HepG2 CAGA-GFP viability, ATP luminescence, 18 h; Potency, µM (top dose mostly 46.1 µM), inactives show at the top dose activity change, negative = cytotoxicity, hits mostly cytotoxic; 410,000 tested, 0.76% active
#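 HepG2 CAGA-GFP cells (1000/well, DMEM with 1% FBS) received compound, then TGF-beta at 500 pg/mL final, and were incubated 18 hours at 37 degrees C. Viability was read by CellTiter-Glo luminescence. Media-only wells were set as complete cell-killing and DMSO as no toxicity.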
# ATXN viability – reduces viability in counter-screen for ATXN expression inhibitors | S2 cells (HEK-293 line with an ATXN2-luciferase reporter) viability, CellTiter-Fluor protease fluorescence, 24 h | Potency, µM (top dose mostly 56.7 µM), usual class: cytotoxic | 400,000 tested, 0.49% active | AID 651635; further: nearly all actives have a fitted effect of over 40% in size
# TGFb SMAD3 inh – blocks TGF-b signaling; HepG2 CAGA-GFP TGF-b/SMAD3 reporter, GFP fluorescence, 18 h; TGF-beta stimulated, 500 pg/mL final; Potency, µM (highest dose often 46.1 µM), for inactives: at the top dose activity, negative = inhibition, hits mostly inhibitors; 410,000 tested, 1.2% active; AID 588855; further: on the % scale 0 is the no-effect control and ±100 the full control effect; nearly all actives have a fitted effect of over 65% in size
#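 First, reporter cells (HEPG2 CAGA-GFP) rested 2 h at 37 degrees C. Next, compounds were pinned in and TGF-beta added to 500 pg/mL final. After 18 h, GFP was imaged per cell and summed per well.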
# DT40 TDP1 CPT – growth inhibition of DT40 Tdp1-/-;hTDP1 cells with camptothecin (screen for TDP1 inhibitors) | chicken DT40 Tdp1-/-;hTDP1 cells + 20 nM CPT, ATP luminescence, 48 h | Potency, µM (series often up to 46.2 µM), for the others: at the highest dose activity change, negative = growth inhibition, most hits filed as inhibitors | 420,000 tested, 12% active | AID 686979; further: on the % scale 0 is the no-effect control and ±100 the full control effect; nearly all actives have a fitted effect of over 55% in size
#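 Chicken DT40 Tdp1-/- cells stably complemented with human TDP1 were seeded at 400 cells/well in medium containing 20 nM camptothecin, exposed to pin-transferred compounds, and grown at 37 °C for at least 48 hr. Viability was read as ATP luminescence.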
# TDP1 cell noCPT – qHTS for Inhibitors of human tyrosyl-DNA phosphodiesterase 1 (TDP1): qHTS in cells in absence of CPT; DT40 Tdp1-/- hTDP1 cells, no CPT, ATP luminescence, 48 h; Potency, µM (top dose mostly 46.2 µM), for the others: at the top dose activity change, negative = growth inhibition, hits mostly inhibitors; 420,000 tested, 15% active; AID 686978, 2013; further: on the % scale 0 is the no-effect control and ±100 the full control effect; nearly all actives have a fitted effect of over 55% in size
#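 Luminescent ATP content (CellTiter-Glo) served as the growth readout. Knockout chicken DT40 cells expressing human TDP1 were exposed to compounds without camptothecin for a minimum 48 hr at 37 °C.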
# ATXN2 expr inh – inhibitors of ATXN2 expression; HEK-293 ATXN2-luciferase reporter, luminescence, 24 h; AID 1745845; Potency, µM (series often up to 57 µM), without a hit: at the highest dose activity change, negative = inhibition, most hits filed as inhibitors; 360,000 tested, 0.72% active; further: on the % scale 0 is the no-effect control and ±100 the full control effect; nearly all actives have a fitted effect of over 55% in size
#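 qHTS (up to 57 uM final) was run with 24 h compound exposure of reporter cells at 37 °C. Each well was multiplexed: SteadyGlo luminescence measured ATXN2-luciferase expression after a fluorogenic Gly-Phe-AFC viability readout (25 uM final).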
# Numbers without * were called inactive; i = inactive; ? = inconclusive; . = no result given. Compounds with a hit are over-represented: about 17% of the library has one in this group of screens. The call rests on the fitted dose curve; in most records, active means well fitted curve in the direction sought with a large enough effect; inconclusive means small, poorly fitted or top-dose-only effect, or another doubt; inactive means no such curve, though single readings can be large; an effect the other way counts as inactive or inconclusive. Potency means the concentration at half of the fitted maximal effect.
SMILES,HepG2 viability,ATXN viability,TGFb SMAD3 inh,DT40 TDP1 CPT,TDP1 cell noCPT,ATXN2 expr inh
COc1cc(OC)c(C=NNC(=S)NC23CC4CC(CC(C4)C2)C3)c(OC)c1,-20.6%,i,-14.2%,6.51µM*,6.51µM*,2.7%
CCc1ccc(O)c(CNCCNCc2cc(CC)ccc2O)c1,15.8µM*,?,?,23.1µM*,16.4µM*,?
CCCCCCN1C[C@H](O)[C@@H](n2cc(C3CC3)nn2)C[C@@H]1c1ccccc1,-11.3%,i,-4.4%,?,23.1µM*,2.2%
CCCCn1nnnc1C(c1ccnc2ccccc12)N1CCN(C/C=C/c2ccccc2)CC1 (stereo unspecified),-9.3%,?,?,20.6µM*,20.6µM*,-22.9%
CC(=O)c1ccc(NC(=O)Nc2ccc3snnc3c2)cc1,-44.2%,i,-19.5%,11.6µM*,20.6µM*,?
Cc1c(Cl)c([N+](=O)[O-])nn1CCCC(=O)Nc1c(Cl)cccc1Cl,3.7%,i,0.2%,?,?,-3.8%
COC(=O)N/N=C/c1ccc([N+](=O)[O-])s1,-34.8%,i,?,13µM*,14.6µM*,-27.8%
CCOC(=O)N1CCc2c(sc3c2c(=O)n(Cc2ccccc2)c(=O)n3CC(=O)Nc2ccc(F)cc2)C1,-8.9%,.,-29.4%,5.8µM*,10.3µM*,.
COC(=O)CC1N(S(=O)(=O)c2ccc(C)cc2)c2ccccc2C1(C(=O)OC)C(=O)OC (stereo unspecified),.,.,.,25.9µM*,?,.
Cc1cc(C)n(-c2nc(Nc3ccccc3)nc(-n3nc(C)cc3C)n2)n1,-31.0%,i,1.4%,5.4%,1.9%,-3.3%
COc1ccc(-c2nc3cc(C)ccn3c2NCc2ccc3c(c2)OCO3)cc1,-53.5%,i,?,?,?,.
Cc1cc(-c2nnc(CCC(=O)N(C)C(C)c3cccs3)o2)no1 (stereo unspecified),2.4%,i,13.8%,-1.9%,1.7%,8.9%
COc1ccccc1NC(=O)c1ccc(S(=O)(=O)N2CCCC2)cc1,-10.9%,i,3.4%,-1.8%,-26.4%,-4.2%
COc1cc(OC)cc(C(=O)NC2CC(C)(C)NC(C)(C)C2)c1,-7.7%,i,4.6%,0.2%,6.4%,-13.5%
O=C(c1cc(-c2ccncc2)nc2ccccc12)N1CCN(c2ncccn2)CC1,-1.6%,i,13.7%,-10.8%,?,-2.0%
CCn1nc(C)cc1C(=O)N1CCCC(C(=O)c2ccccc2SC)C1 (stereo unspecified),-1.1%,i,-12.7%,16.4µM*,18.4µM*,-15.5%
Cc1ccc(C(Sc2ccccc2)C(Cn2cncn2)C(=O)c2ccccc2)cc1 (stereo unspecified),-34.8%,i,-1.6%,?,23.1µM*,?
CCN(CC)C(=O)[C@H]1CC(CC(=O)NCC23CC4CC(CC(C4)C2)C3)C(=O)N2CCc3c([nH]c4ccc(OC)cc34)[C@]12C (stereo partly specified),2.0%,?,?,20.6µM*,13µM*,-3.5%
Oc1ccc(Cl)cc1-c1cc(-c2ccccc2Cl)[nH]n1,-20.6%,i,-12.6%,-14.9%,-18.3%,22.3%
Cc1[nH]c2ccccc2c1CN1CCC(Cc2ccccc2)CC1,-92.4%,i,?,2.59µM*,2.59µM*,-29.1%
Nc1nc(CN2CCN(Cc3ccccc3)CC2)nc(Nc2ccc3c(c2)OCCO3)n1,-51.9%,i,13.0%,-28.7%,-25.9%,33.6%
O=C(COC(=O)c1ccccc1NCCO)Nc1cc(C(F)(F)F)ccc1N1CCOCC1,-11.3%,i,-14.4%,18.4µM*,?,-14.7%
O=S(=O)(c1ccc(Oc2ncnc3scc(-c4ccccc4)c23)cc1)N1CCOCC1,3.4%,i,24.4%,23.1µM*,18.4µM*,-6.2%
Cc1ccc(-c2nc3ccc(Br)cn3c2Cc2ccccc2)cc1,0.1%,?,-22.3%,14.6µM*,?,40.8%
CCCOc1ccc(CNC(=O)C2CCN(c3nnc(N4CCCC4=O)s3)CC2)cc1,1.3%,i,7.8%,?,-9.2%,-22.4%
SMILES,HepG2 viability,ATXN viability,TGFb SMAD3 inh,DT40 TDP1 CPT,TDP1 cell noCPT,ATXN2 expr inh
COc1ccc(NC(=O)N(C)C[C@@H]2OCc3cnnn3CCCC(=O)N([C@@H](C)CO)C[C@H]2C)c(OC)c1,-7.1%,i,0.6%,-6.2%,-3.7%,4.2%
CCOC(=O)C1(Cc2ccccc2C)CCCN(C(=O)c2ccoc2)C1 (stereo unspecified),10.8%,i,2.2%,-29.7%,?,33.5%
CN(C)S(=O)(=O)c1ccc(S(=O)(=O)N2CCCC(C(=O)NC3CCCC3)C2)cc1 (stereo unspecified),13.3%,i,15.0%,?,2.91µM*,-17.1%
Cc1cccc(NC(=O)c2ccc(-c3nc(CSc4ccccc4)c(C)o3)cc2)c1C,-59.3%,?,-14.7%,5.17µM*,?,-4.4%
CCN(CC)Cc1nc2c(c(=O)[nH]1)C1(CCCC1)Cc1ccccc1-2,-3.8%,i,-2.6%,20.6µM*,?,-13.9%
CCOc1ccc(-c2nnc(SCC(=O)Nc3ccc4c(c3)c3ccccc3n4CC)n2N)cc1,-77.4%,.,?,?,?,31.6µM*
C[C@H](CO)N1C[C@H](C)[C@@H](CN(C)C(=O)Nc2ccc(C(F)(F)F)cc2)Oc2ccc(NC(=O)Cc3ccccc3)cc2C1=O,5.2%,?,?,?,-11.9%,?
Cc1noc(NS(=O)(=O)c2ccc(NC(=O)c3cc(F)c(F)c(F)c3F)cc2)c1C,1.4%,i,3.7%,-1.4%,-3.7%,-7.0%
CCOc1ccc(-c2nnn(CC(=O)c3ccc4c(c3)OCCO4)n2)cc1OCC,-30.0%,i,?,?,18.4µM*,9.2%
C=C(C)c1ccc(C(C)(C)NC(=O)N(Cc2ccccc2)Cc2ccco2)cc1,-26.5%,i,2.5%,18.4µM*,16.4µM*,-15.5%
CNS(=O)(=O)c1cn(CC(=O)N2CCN(c3ccccc3F)CC2)cc1S(=O)(=O)NC,-15.2%,.,0.0%,-3.8%,-25.1%,.
Cc1ccc(NC(=O)COC(=O)/C=C/c2ccccc2)cc1S(=O)(=O)N1CCOCC1,-18.0%,i,-21.6%,1.3%,9.5%,0.8%
CCN(CC)c1ccc(/C=C(/C#N)c2nc3ccccc3[nH]2)c(OC(C)C)c1,-41.3%,?,79.1%,18.4µM*,11.6µM*,18.4%
O=C(CN1CCN(S(=O)(=O)c2ccc(Cl)cc2)CC1)NC1CC1,3.8%,i,0.0%,-28.8%,28.9%,6.8%
